Screens: PubChem, National Center for Advancing Translational Sciences (NCATS)
12-LOX inh = Primary qHTS assay for inhibitors of human arachidonate 12S-lipoxygenase (ALOX12): Round 2; purified 12hLO, xylenol orange hydroperoxide absorbance; AID 1671190, 2021; 1.1% of 580,000 active; Polyunsaturated fatty acid lipoxygenase ALOX12 (Homo sapiens), P18054; Potency, µM (top dose mostly 108 µM), most hits filed as inhibitors
Target sequence (P18054 whole entry, looked up): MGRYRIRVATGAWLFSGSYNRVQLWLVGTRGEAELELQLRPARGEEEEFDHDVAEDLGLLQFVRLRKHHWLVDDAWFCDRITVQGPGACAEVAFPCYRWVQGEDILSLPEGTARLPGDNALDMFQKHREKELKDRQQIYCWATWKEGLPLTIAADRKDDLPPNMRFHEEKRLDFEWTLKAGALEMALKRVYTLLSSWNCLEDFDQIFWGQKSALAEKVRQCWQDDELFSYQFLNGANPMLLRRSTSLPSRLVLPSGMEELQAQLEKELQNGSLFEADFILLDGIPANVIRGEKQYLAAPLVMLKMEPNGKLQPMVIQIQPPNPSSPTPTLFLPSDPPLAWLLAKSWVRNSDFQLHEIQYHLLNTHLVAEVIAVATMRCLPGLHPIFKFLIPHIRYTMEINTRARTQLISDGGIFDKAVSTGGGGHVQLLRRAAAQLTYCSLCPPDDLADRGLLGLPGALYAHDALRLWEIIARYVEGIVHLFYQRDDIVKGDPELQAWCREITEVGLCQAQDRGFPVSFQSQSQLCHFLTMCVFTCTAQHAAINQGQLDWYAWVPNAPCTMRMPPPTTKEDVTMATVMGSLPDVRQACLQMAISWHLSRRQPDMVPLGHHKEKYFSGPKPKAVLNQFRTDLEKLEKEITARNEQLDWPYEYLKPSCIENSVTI
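Hydroperoxide product was detected by ferrous iron/xylenol orange as the 573 to 405 nm absorbance ratio. Arachidonic acid at 40 uM (final) was turned over for 30 min at room temperature by 150 nM human 12hLO, pH 7.0 Hepes buffer, after 15 min compound preincubation.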
TDP1 cell CPT = qHTS for Inhibitors of human tyrosyl-DNA phosphodiesterase 1 (TDP1): qHTS in cells in presence of CPT; chicken DT40 Tdp1-/-;hTDP1 cells + 20 nM CPT, ATP luminescence, 48 h; Potency, µM (series often up to 46.2 µM), hits mostly inhibitors; 12% of 420,000 active; AID 686979, 2013; further: nearly all actives have a fitted effect of over 55% in size
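Chicken DT40 Tdp1-/- cells complemented with human TDP1, 400 cells/well, exposed to compounds plus 20 nM camptothecin for at least 48 h at 37 C; viability read as ATP content by CellTiter-Glo luminescence.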
IL-1B inflam inh = qHTS for Inhibitors of Inflammasome Signaling: IL-1-beta AlphaLISA Primary Screen; THP-1 LPS/ATP IL-1B secretion, AlphaLISA, 16 h; active compounds read low; activity change, % at 57.5 µM; 4.7% of 360,000 active; AID 743279, 2014; in the data active means activity change below about -50%; inconclusive means mostly about -30% to -49%
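THP-1 cells pretreated 1 hr with compounds (up to 57.5 uM final), then stimulated with LPS (250 ng/mL final) plus ATP (1.25 mM final); secreted IL-1B measured by AlphaLISA after 16 hr, decreased signal indicating inhibition.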
HT1080-NT tox = qHTS for induction of synthetic lethality in tumor cells producing 2HG: qHTS for the HT-1080-NT fibrosarcoma cell line. 1.6% of 360,000 active. Potency, µM (highest dose often 46.1 µM), actives largely listed as cytotoxic. HT-1080-NT fibrosarcoma viability, CellTiter-Glo ATP luminescence, 48 h. AID 686970, 2013;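 further: NT is the 2HG producing partner of a matched IDH1 knockdown line; nearly all actives have a fitted effect of over 55% in size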
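Fibrosarcoma NT cells, 750 per well in 5% FBS RPMI, were exposed to compound for 48 hours. Viability: CellTiter-Glo luminescence.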
HT1080 IDH1KD tx = qHTS for induction of synthetic lethality in tumor cells producing 2HG: qHTS for the HT-1080-IDH1KD cell line; 2% of 360,000 active; HT-1080 IDH1 knockdown viability, ATP luminescence, 48 h; Potency, µM (top dose mostly 46.1 µM), hits mostly cytotoxic
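Assay cells: HT-1080 with IDH1 knockdown, 750 per well, RPMI/5% FBS. Exposure: 48 h at 37 °C following 2 h pre-incubation. Read: CellTiter-Glo luminescence; fitted concentration-response, curve class assigned.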
DT40 TDP1 no CPT = qHTS for Inhibitors of human tyrosyl-DNA phosphodiesterase 1 (TDP1): qHTS in cells in absence of CPT; 15% of 420,000 active; Potency, µM (titrated, usually from 46.2 µM), actives largely listed as inhibitors; DT40 Tdp1-/- hTDP1 cells, no CPT, ATP luminescence, 48 h; further: nearly all actives have a fitted effect of over 55% in size
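Camptothecin absent (DMSO only). Human TDP1-complemented DT40 knockout cells, 400 cells/well, 37 °C for minimum 48 hr; ATP measured via CellTiter-Glo, 30 min dark incubation, luminescence.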
Numbers stand for hits. This excerpt belongs to a sample that is enriched for hits. Unless noted, the call rests on the fitted dose curve; in most records, active means well fitted curve in the direction sought with a large enough effect; inconclusive means small, poorly fitted or top-dose-only effect, or another doubt; inactive means no such curve, though single readings can be large; an effect the other way counts as inactive or inconclusive.

`CN(C)S(=O)(=O)N1CCC(Oc2ccc(C(=O)N3C[C@@H]4CCC[C@H]3C4)cc2)CC1` gave 12-LOX inh inactive, TDP1 cell CPT 16µM, IL-1B inflam inh inactive, HT1080-NT tox inactive, HT1080 IDH1KD tx inactive and DT40 TDP1 no CPT inconclusive.
`Cn1nc(C(=O)NC2CCN(c3cc(-c4cccs4)[nH]n3)C2)c2ccccc21` (centres undefined) gave 12-LOX inh inactive.
Screening Cc1ccc(C)c(N2CCN(C(=O)C3CCN(c4nnc(-n5cccc5)s4)CC3)CC2)c1 returned 12-LOX inh inactive.
`O=C(NCCc1ccc(C(F)(F)F)cc1)C12CC3CC(CC(Cl)(C3)C1)C2` gave 12-LOX inh inactive.
For O=C(Cn1cnc2ccc(Cl)cc2c1=O)N(C1CC1)C1CCS(=O)(=O)C1 (centres undefined) the results were 12-LOX inh inactive.
Screening O=C(OCC(=O)N1CCCc2ccccc21)c1cnc(Cl)c(Cl)c1 returned 12-LOX inh inactive, TDP1 cell CPT inactive, IL-1B inflam inh -85, HT1080-NT tox inactive, HT1080 IDH1KD tx inactive and DT40 TDP1 no CPT inactive.
For O=C(CCCn1c(=O)[nH]c2ccccc2c1=O)NCCSCc1ccccc1 the results were 12-LOX inh inactive, TDP1 cell CPT inactive, IL-1B inflam inh inactive, HT1080-NT tox inactive, HT1080 IDH1KD tx inactive and DT40 TDP1 no CPT inactive.
`O=C(NCCc1ccccc1)C1Cc2c(-c3ccc4c(c3)OCO4)ccnc2O1` (centres undefined) gave 12-LOX inh inactive, TDP1 cell CPT 21µM, IL-1B inflam inh inactive, HT1080-NT tox inconclusive, HT1080 IDH1KD tx inconclusive and DT40 TDP1 no CPT 16µM.
CCOc1ccc(CN(C)CC(=O)Nc2ccc(F)c(Cl)c2)cc1 was read as 12-LOX inh inactive.
COc1ccc(Cc2nnc(SCC(=O)Nc3ccc(F)c(F)c3)n2C)cc1 was read as 12-LOX inh inactive.
`COc1cccc(Oc2coc3cc(OC(=O)c4ccco4)ccc3c2=O)c1` gave 12-LOX inh inactive.
CCCNc1nc(OCC(F)(F)F)nc(OCC(F)(F)F)n1 was read as 12-LOX inh inactive, TDP1 cell CPT inactive, IL-1B inflam inh inactive, HT1080-NT tox inactive, HT1080 IDH1KD tx inactive and DT40 TDP1 no CPT inactive.
COc1ccccc1CN1CCC2(CC1)CCN(C(=O)c1cccc(F)c1)CC2 was read as 12-LOX inh inactive, TDP1 cell CPT inactive and DT40 TDP1 no CPT inactive.
C/C(=N\NC(=O)c1c([N+](=O)[O-])c(C)nn1C)c1ccc(NC(=O)C2CCCC2)cc1 was read as 12-LOX inh inactive, TDP1 cell CPT 0.164µM, IL-1B inflam inh inactive, HT1080-NT tox 0.461µM, HT1080 IDH1KD tx 0.326µM and DT40 TDP1 no CPT 0.184µM.
CC1=NN2C(=N)/C(=C\c3ccc(SCc4ccccc4)o3)C(=O)N=C2S1 was read as 12-LOX inh 40µM, TDP1 cell CPT inactive, IL-1B inflam inh inactive, HT1080-NT tox inactive, HT1080 IDH1KD tx inactive and DT40 TDP1 no CPT inactive.
Screening CCOC(=O)C1(CC2CC2)CCN(Cc2cn(C)c3ccccc23)CC1 returned 12-LOX inh inactive, TDP1 cell CPT 21µM, IL-1B inflam inh -82, HT1080-NT tox inactive, HT1080 IDH1KD tx inconclusive and DT40 TDP1 no CPT 18µM.
`CC(c1nnc(SCC(=O)c2c(N)n(C3CC3)c(=O)[nH]c2=O)n1-c1ccc(F)cc1)N(C)C` (centres undefined) gave 12-LOX inh inactive, TDP1 cell CPT inactive, IL-1B inflam inh inactive, HT1080-NT tox inactive, HT1080 IDH1KD tx inactive and DT40 TDP1 no CPT 2.9µM.
